Giardia kill – Giardia lamblia killing. Giardia lamblia trophozoite viability. activity change, % at 7.66 µM, hits read low. 340,000 compounds, 0.15% hits; in the data active = activity change below about -80%; inconclusive = between about -30% and that limit;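 also: parasites exposed to compound for two days anaerobically before the ATP read; % is scaled to controls: 0 for no effect and ±100 for the full control effect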
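Each well holds 100 Giardia trophozoites and compound. After two days (48 hrs) at 37 deg C in anaerobic conditions, ATP is quantified by luminescence.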
BRCA1 expr up – increases BRCA1 expression. MCF7-BRCA1-FFLuc reporter, luminescence, 48 h; response scale: scaled: vehicle 0%, 10 µM genistein 100%. Potency, µM (doses to about 46.1 µM), inactives show at the highest dose activation, most hits filed as activators. 380,000 compounds, 1.1% hits. AID 624202; also: potency is read from the fitted curve at half-maximal effect; nearly all actives have a fitted effect of over 80% in size
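MCF7 cells carrying a BRCA1-firefly luciferase reporter (2000 cells/well, phenol-red free MEM) were attached for 2 h at 37 °C, then given compounds for 48 h. Luminescence was read 15 min after luciferase reagent; activity normalized to genistein (10 microM) and DMSO.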
IL-2 act – activators of IL-2; 360,000 compounds, 0.065% hits; IL-2 activation reporter assay, cell-based qHTS; stimulated with anti-CD3/CD4/CD28 beads; in transgenic mouse T cells; activation, % (series mostly up to about 46 µM); in the data active = activation above about 50%; inconclusive = mostly about 30% to 49%; also: 0% is about no effect
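Unstimulated transgenic mouse T cells; 60-min compound exposure; bead-based TCR/CD4/CD28 stimulation; 18 h culture, 37 degrees C; dual fluorescence (EGFP, DsRed) plate cytometry.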
NPSR antagonist – neuropeptide S receptor (human) antagonism, cAMP; Q6W5P4; CHO-NPSR cells, cAMP TR-FRET, antagonist mode; Potency, µM (top dose mostly 38.3 µM), for the others: top-dose activity change, negative = inhibition, most hits filed as inhibitors; 220,000 compounds, 1% hits; AID 1461; also: potency is read from the fitted curve at half-maximal effect; % is scaled to controls: 0 for no effect and ±100 for the full control effect; nearly all actives have a fitted effect of over 50% in size
Target sequence (Q6W5P4 whole entry, looked up): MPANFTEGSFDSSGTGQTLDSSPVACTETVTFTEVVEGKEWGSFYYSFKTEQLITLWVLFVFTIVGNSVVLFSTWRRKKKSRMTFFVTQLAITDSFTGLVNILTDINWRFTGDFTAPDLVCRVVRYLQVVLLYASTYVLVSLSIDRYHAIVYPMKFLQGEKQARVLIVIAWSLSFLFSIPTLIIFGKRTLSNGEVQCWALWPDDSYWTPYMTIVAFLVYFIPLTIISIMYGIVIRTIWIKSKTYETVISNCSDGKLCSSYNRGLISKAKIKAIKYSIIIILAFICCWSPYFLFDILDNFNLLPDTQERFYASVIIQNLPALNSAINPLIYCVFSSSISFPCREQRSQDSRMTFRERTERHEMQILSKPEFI
RXFP1 ag – RXFP1 (human) receptor agonism. HEK293T-RXFP1 cAMP TR-FRET, 30 min; response scale: percent of porcine relaxin response, buffer zero. Potency, µM (doses to about 57.5 µM), for inactives: at the highest dose activation, actives largely listed as activators. 370,000 compounds, 0.3% hits; also: potency is read from the fitted curve at half-maximal effect; % is scaled to controls: 0 for no effect and ±100 for the full control effect; nearly all actives have a fitted effect of over 60% in size
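HEK293T cells stably expressing RXFP1 were pretreated with the PDE4 inhibitor Ro 20174, exposed to compounds for 30 min at 37C, lysed, and cAMP was read by TR-FRET. Data normalized to buffer (basal) and 29 nM porcine relaxin (100%).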
RXFP1 antagonist – blocks the human relaxin receptor RXFP1. Q9HBX9. HEK293-RXFP1, relaxin-stimulated cAMP HTRF, 30 min; active compounds read low. activity change, negative = inhibition, % at 57.5 µM. 350,000 compounds, 0.59% hits;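 active = activity change of -60% or lower, but not beyond a set lower limit; inconclusive = change between -60% and -40%, or beyond the set limit; inactive = change above -40%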; also: % is scaled to controls: 0 for no effect and ±100 for the full control effect
* hit, by the source's call; ? = inconclusive; . = no result given; [ ] = dose if it differs, or a comment. This is a sample that favours compounds with a hit; in the whole collection about 1.9% have one here. Unless noted, calls follow the shape of the dose curve; as a rule, active = well fitted curve in the direction sought with a large enough effect; inconclusive = small, poorly fitted or top-dose-only effect, or another doubt; inactive = no such curve, though single readings can be large; an effect the other way counts as inactive or inconclusive.

SMILES	Giardia kill	BRCA1 expr up	IL-2 act	NPSR antagonist	RXFP1 ag	RXFP1 antagonist
Cc1ccc(Cn2ccc(NC(=O)c3noc4c3CCCCC4)n2)cc1	-19	44%	0	-13%[46.1 µM]	0%	-10
CN(C)c1ccc(C2C=Cc3ccccc32)c2ccccc12 (configuration not stated)	.	-40%	.	.	.	.
CCCCCNC(=O)C1CCC(Cn2c(=O)c3sccc3n(CC(=O)NCc3cccc(OC)c3OC)c2=O)CC1 (configuration not stated)	.	15%	.	.	?	.
Cc1ccc(NC(=O)CNC(=O)c2ccco2)cc1	-2	11µM*	-3	.	0%	-1
O=C(Oc1ccc2c(c1)OCC2=O)c1ccc(Cl)cc1	2	-13%	1	-18%	0%	-60*
CS(=O)(=O)c1ccc(C(=O)OCC(=O)NC23CC4CC(CC(C4)C2)C3)cc1[N+](=O)[O-]	17	-75%	2	-23%	0%	-65*
Nc1c(Cl)cc(C=O)cc1Cl	.	11%	.	.	.	.
O=C(Nc1ccc(-c2ccccc2)cc1)c1ccco1	-19	3%	-4	-10%	0%	-7
COc1ccc(-c2nnc(-c3cccnc3)o2)cc1OC	3	90%	-2	-11%[46.1 µM]	7%	0
O=C(Nc1ccc2nc(SCC(=O)N3CCOCC3)sc2c1)c1cccc(F)c1	.	.	.	.	0%	-86*
Cc1ccc(-c2csc(N3CCC(C(N)=O)CC3)n2)cc1	-2	?	-1	.	0%	.
Cc1ccc(SCC(=O)Nc2ccccc2C(=O)O)cc1	-14	4.5µM*	-2	-4%[46.1 µM]	3%	-29
Cc1cn([C@@H]2O[C@H](CO)[C@@H](O)[C@H]2F)c(=O)[nH]c1=O	.	.	.	.	.	-9
CC(=O)C1=C(c2ccc(Cl)c(Cl)c2)N(C(C)=O)n2c(C)nnc2S1	.	.	.	.	5%	-84*
O=C(Nc1ccc(-c2nc3ccccc3[nH]2)cc1)c1ccco1	-11	?	0	-11%[46.1 µM]	0%	-5
Cc1cc(C)n(-c2nc3ccccc3nc2N2CCN(c3cccc(C(F)(F)F)c3)CC2)n1	.	.	.	.	3%	-14
Cc1nc(C(=O)Nc2ccccc2)sc1C(=O)Nc1ccccc1	6	2.8µM*	0	-21%	0%	-3
c1ccc(Oc2cc(-c3ccccc3)nc(-c3ccccc3)n2)cc1	-9	-13%	1	-19%	0%	1
Oc1ccc2ccccc2c1CN1CCCC1	-15	-2%	0	8%	1%	-23
Cc1ccc(-c2nn(-c3ccccc3)cc2CO)o1	-1	3.5µM*	0	3%[46.1 µM]	0%	-5
COC(=O)c1ccc([C@H]2Nc3ccc(S(=O)(=O)Nc4cccc(C)c4)cc3[C@H]3C=CC[C@H]32)cc1	.	.	.	.	3%	-70*
Cc1cc(C)c(OCC(=O)N(Cc2cccc(F)c2)Cc2ccco2)c(C)c1	.	.	.	.	1%	-102*
NCCCC(N)CC(=O)NCC1NC(=O)C(CO)NC(=O)C(N)CNC(=O)C(C2CCN=C(N)N2)NC(=O)C(=CNC(N)=O)NC1=O (configuration not stated)	.	.	.	.	.	-13
O=C(NCCCN1CCCC1=O)c1cc2c(s1)CCCCC2	6	11µM*	1	18%	-3%	-1
COc1ccccc1N=c1oc2cc(O)ccc2cc1C(N)=O	-4	10µM*	0	-22%[46.1 µM]	3%	-11
SMILES	Giardia kill	BRCA1 expr up	IL-2 act	NPSR antagonist	RXFP1 ag	RXFP1 antagonist
Cc1ccccc1C(=O)Nc1cccc(-c2nnc(SCC(=O)NCc3ccco3)n2C)c1	.	10%	.	.	.	.
O=C(CCl)Nc1nc(-c2ccco2)c(-c2ccco2)s1	-11	-38%	2	-36%	0%	?
Cc1cccc(C(=O)NC(=O)Nc2c(C)cc(C)nc2C)c1	0	4µM*	0	15%	0%	-4
CN(C(=O)c1ccco1)c1nc(-c2ccc(F)cc2)cs1	6	4.5µM*	1	.	4%	4
O=C(Nc1ccc([N+](=O)[O-])cc1)Nc1nc(-c2ccc(Cl)s2)cs1	-23	-84%	0	6.3µM*	0%	-9
COc1ccc(C(=O)NCC(=O)OCC(=O)c2ccc3ccccc3c2)cc1	-21	3%	.	.	.	.

Screening data as filed in PubChem BioAssay.
